Test results published in the supplement of paper PMC8728848.
The full list was thinned out, with the strongest signals kept by preference.

Tests used:
Test in all cases: glycan array binding signal (z-score within array); higher = stronger binding
Conditions in all cases: glycan notation: IUPAC condensed, linker removed
[1] = target: Fuc(a1-2)Gal(b1-3)GlcNAc(b1-3)Gal(b1-4)Glc
How it was run: (§1)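 The Consortium for Functional Glycomics database supplied 3228 glycan arrays, of which those lacking an available protein sequence were dropped. The binding signal, a within-array Z-score, was averaged across arrays of the same protein sequence and across linkers. Negative scores can be read as non-binding.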

[2] = target: Fuc(a1-2)Gal(b1-3)GlcNAc6S
How it was run: as §1

[3] = target: Fuc(a1-2)Gal(b1-3)[Fuc(a1-4)]GlcNAc
How it was run: as §1

[4] = target: Fuc(a1-2)Gal(b1-4)Fuc(a1-3)]GlcNAc(b1-2)Man(a1-3)[Fuc(a1-2)Gal(b1-4)[Fuc(a1-3)]GlcNAc(b1-2)Man(a1-6)]Man(b1-4)GlcNAc(b1-4)GlcNAc
How it was run: as §1

[5] = target: Fuc(a1-2)Gal(b1-4)GlcNAc(b1-3)[Fuc(a1-2)Gal(b1-4)GlcNAc(b1-6)]GalNAc
How it was run: as §1

[6] = target: Fuc(a1-2)Gal(b1-4)[Fuc(a1-3)]GlcNAc(b1-3)Gal(b1-4)[Fuc(a1-3)]GlcNAc
How it was run: as §1

[7] = target: Fuc(a1-2)[Gal(a1-3)]Gal(b1-4)GlcNAc(b1-2)Man(a1-3)[Fuc(a1-2)[Gal(a1-3)]Gal(b1-4)GlcNAc(b1-2)Man(a1-6)]Man(b1-4)GlcNAc(b1-4)[Fuc(a1-6)]GlcNAc
How it was run: as §1

[8] = target: Fuc(a1-3)[Gal(b1-4)]GlcNAc(b1-3)Gal(b1-4)[Fuc(a1-3)]GlcNAc(b1-3)Gal(b1-4)[Fuc(a1-3)]GlcNAc
How it was run: as §1

[9] = target: Fuc(a1-3)[Gal(b1-4)]GlcNAc(b1-3)GalNAc
How it was run: as §1

[10] = target: Gal(a1-3)Gal(b1-3)GlcNAc(b1-2)Man(a1-3)[Gal(a1-3)Gal(b1-3)GlcNAc(b1-2)Man(a1-6)]Man(b1-4)GlcNAc(b1-4)GlcNAc
How it was run: as §1

[11] = target: Gal(a1-3)Gal(b1-3)GlcNAc(b1-3)GalNAc
How it was run: as §1

[12] = target: Gal(a1-3)Gal(b1-4)GlcNAc(b1-3)GalNAc
How it was run: as §1

[13] = target: Gal(a1-3)Gal(b1-4)[Fuc(a1-3)]GlcNAc(b1-2)Man(a1-3)[Gal(a1-3)Gal(b1-4)[Fuc(a1-3)]GlcNAc(b1-2)Man(a1-6)]Man(b1-4)GlcNAc(b1-4)GlcNAc
How it was run: as §1

[14] = target: Gal(a1-4)Gal(b1-4)GlcNAc(b1-3)Gal(b1-4)Glc
How it was run: as §1

Gal(a1-4)GlcNAc = target: Gal(a1-4)GlcNAc
How it was run: as §1

Gal(b1-2)Gal = target: Gal(b1-2)Gal
How it was run: as §1

[15] = target: Gal(b1-3)GlcNAc(b1-2)Man(a1-3)[Gal(b1-3)GlcNAc(b1-2)Man(a1-6)]Man(b1-4)GlcNAc(b1-4)GlcNAc
How it was run: as §1

[16] = target: Gal(b1-3)GlcNAc(b1-3)Gal(b1-4)GlcNAc(b1-3)Gal(b1-4)GlcNAc(b1-2)[Gal(b1-3)GlcNAc(b1-3)Gal(b1-4)GlcNAc(b1-3)Gal(b1-4)GlcNAc(b1-6)]Man(a1-6)[Gal(b1-3)GlcNAc(b1-3)Gal(b1-4)GlcNAc(b1-3)Gal(b1-4)GlcNAc(b1-2)Man(a1-3)]Man(b1-4)GlcNAc(b1-4)[Fuc(a1-6)]GlcNAc
How it was run: as §1

Gal(b1-3)GlcNAc6S = target: Gal(b1-3)GlcNAc6S
How it was run: as §1

[17] = target: Gal(b1-3)[Fuc(a1-4)]GlcNAc(b1-6)GalNAc
How it was run: as §1

[18] = target: Gal(b1-4)GlcNAc(b1-2)Man(a1-3)[GlcNAc(b1-4)][Gal(b1-4)GlcNAc(b1-2)Man(a1-6)]Man(b1-4)GlcNAc(b1-4)GlcNAc
How it was run: as §1

[19] = target: Gal(b1-4)GlcNAc(b1-2)[Gal(b1-4)GlcNAc(b1-4)]Man(a1-3)[GlcNAc(b1-4)][Gal(b1-4)GlcNAc(b1-2)Man(a1-6)]Man(b1-4)GlcNAc(b1-4)GlcNAc
How it was run: as §1

[20] = target: Gal(b1-4)GlcNAc(b1-2)[Gal(b1-4)GlcNAc(b1-6)]Man(a1-6)[GlcNAc(b1-4)][Gal(b1-4)GlcNAc(b1-2)Man(a1-3)]Man(b1-4)GlcNAc(b1-4)GlcNAc
How it was run: as §1

[21] = target: Gal(b1-4)GlcNAc(b1-3)Gal(b1-4)GlcNAc
How it was run: as §1

[22] = target: Gal(b1-4)GlcNAc(b1-3)Gal(b1-4)GlcNAc(b1-3)Gal(b1-4)GlcNAc(b1-3)Gal(b1-4)GlcNAc(b1-2)Man(a1-3)[Gal(b1-4)GlcNAc(b1-3)Gal(b1-4)GlcNAc(b1-3)Gal(b1-4)GlcNAc(b1-3)Gal(b1-4)GlcNAc(b1-2)Man(a1-6)]Man(b1-4)GlcNAc(b1-4)[Fuc(a1-6)]GlcNAc
How it was run: as §1

[23] = target: Gal(b1-4)GlcNAc(b1-3)Gal(b1-4)GlcNAc(b1-3)Gal(b1-4)GlcNAc(b1-3)Gal(b1-4)GlcNAc(b1-3)Gal(b1-4)GlcNAc(b1-3)Gal(b1-4)GlcNAc(b1-2)Man(a1-3)[Gal(b1-4)GlcNAc(b1-3)Gal(b1-4)GlcNAc(b1-3)Gal(b1-4)GlcNAc(b1-3)Gal(b1-4)GlcNAc(b1-3)Gal(b1-4)GlcNAc(b1-3)Gal(b1-4)GlcNAc(b1-2)Man(a1-6)]Man(b1-4)GlcNAc(b1-4)GlcNAc
How it was run: as §1

B1: AntigenI/IIA3VP1 (Streptococcus mutans), C9E3B4 (protein)
chain: AANEADYQAKLTAYQTELARVQKANADAKAAYEAAVAANNAANAALTAENTAIKKRNADAKADYEAKLAKYQADLAKYQKDLADYPVKLKAYEDEQASIKAALAELEKHKNEDGNLTEPSAQNLVYDLEPNANLSLTTDGKFLKASAVDDAFSKSTSKAKYDQKILQLDDLDITNLEQSNDVASSMELYGNFGDKAGWSTTVSNNSQVKWGSVLLERGQSATATYTNLQNSYYNGKKISKIVYKYTVDPKSKFQGQKVWLGIFTDPTLGVFASAYTGQVEKNTSIFIKNEFTFYDEDGKPINFDNALLSVASLNREHNSIEMAKDYSGKFVKISGSSIGEKNGMIYATDTLNFKQGEGGSRWTMYKNSQAGSGWDSSDAPNSWYGAGAIKMSGPNNYVTVGATSATNVMPVSDMPVVPGKDNTDGKKPNIWYSLNGKIRAVNVPKVTKEKPTPPVKPTAPTKPTYETEKPLKPAPVAPNYEKEPTPPTRLEHHHHHH
Question: For B1, which “glycan array binding signal (z-score)” value [1] is on record?
Answer: -1.26

Question: What about the “glycan array binding signal (z-score)” value [2] of the same binder?
Answer: 0.457

Question: What about the “glycan array binding signal (z-score)” value [3] of the same binder?
Answer: 0.481

Question: What about the “glycan array binding signal (z-score)” value [4] of the same binder?
Answer: 4.68

Question: What about the “glycan array binding signal (z-score)” value [5] of the same binder?
Answer: 0.339

Question: What about the “glycan array binding signal (z-score)” value [6] of the same binder?
Answer: 0.17

Question: And the “glycan array binding signal (z-score)” value [7]?
Answer: 3.1

Question: And the “glycan array binding signal (z-score)” value [8]?
Answer: -0.372

Question: What about the “glycan array binding signal (z-score)” value [9] of the same binder?
Answer: 2.64

Question: What about the “glycan array binding signal (z-score)” value [10] of the same binder?
Answer: 3.47

Question: What about the “glycan array binding signal (z-score)” value [11] of the same binder?
Answer: 2.79

Question: And the “glycan array binding signal (z-score)” value [12]?
Answer: -1.15

Question: What about the “glycan array binding signal (z-score)” value [13] of the same binder?
Answer: 0.993

Question: What about the “glycan array binding signal (z-score)” value [14] of the same binder?
Answer: -0.067

Question: And the “glycan array binding signal (z-score)” value (Gal(a1-4)GlcNAc)?
Answer: -0.879

Question: What about the “glycan array binding signal (z-score)” value (Gal(b1-2)Gal) of the same binder?
Answer: -0.551

Question: What about the “glycan array binding signal (z-score)” value [15] of the same binder?
Answer: 0.099

Question: And the “glycan array binding signal (z-score)” value [16]?
Answer: 5.61

Question: What about the “glycan array binding signal (z-score)” value (Gal(b1-3)GlcNAc6S) of the same binder?
Answer: 0.094

Question: What about the “glycan array binding signal (z-score)” value [17] of the same binder?
Answer: 3.1

Question: And the “glycan array binding signal (z-score)” value [18]?
Answer: -0.555

Question: What about the “glycan array binding signal (z-score)” value [19] of the same binder?
Answer: -0.31

Question: What about the “glycan array binding signal (z-score)” value [20] of the same binder?
Answer: -0.581

Question: What about the “glycan array binding signal (z-score)” value [21] of the same binder?
Answer: -0.087

Question: And the “glycan array binding signal (z-score)” value [22]?
Answer: 3.27

Question: What about the “glycan array binding signal (z-score)” value [23] of the same binder?
Answer: 3.91
